Rows were chosen to be rich in hits. Some 0.95% of all compounds tested hit in one or more screens of this group.
LmPK inh: qHTS Assay for Inhibitors of Leishmania Mexicana Pyruvate Kinase (LmPK); purified LmPK, Kinase-Glo ATP luminescence, 1 h; Potency, µM (top dose mostly 57.5 µM), hits mostly inhibitors; 290,000 compounds, 0.37% hits
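ATP generated from ADP (0.1 mM) and PEP (0.5 mM) by 0.1 nM LmPK over 1 h at room temperature (pH 7.2 imidazole buffer) was detected by coupled luciferase luminescence. Values were normalized to uninhibited and no-enzyme wells.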
Tb PYK inh: qHTS of Trypanosoma Brucei Inhibitors; TbPYK enzyme, Kinase-Glo Plus ATP luminescence, 45 min; Potency, µM (series often up to 76.8 µM), usual class: inhibitors; 410,000 compounds, 0.12% hits; also: nearly all actives have a fitted effect of over 50% in size
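ADP (130 uM final) triggers the TbPYK reaction after compound addition; incubation is 45 min at room temperature. Kinase-Glo Plus is then added and luminescence imaged. Normalized data are fitted to concentration-effect curves.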
Giardia FBPA inh-1: qHTS Assay for Inhibitors of Fructose-1,6-bisphosphate Aldolase from Giardia Lamblia. 290,000 compounds, 0.71% hits. AID 2451, 2010. Potency, µM (highest dose often 59.6 µM), most hits filed as inhibitors. A8B2U2. purified Giardia FBPA; also: nearly all actives have a fitted effect of over 55% in size
Target sequence (A8B2U2 whole entry, looked up): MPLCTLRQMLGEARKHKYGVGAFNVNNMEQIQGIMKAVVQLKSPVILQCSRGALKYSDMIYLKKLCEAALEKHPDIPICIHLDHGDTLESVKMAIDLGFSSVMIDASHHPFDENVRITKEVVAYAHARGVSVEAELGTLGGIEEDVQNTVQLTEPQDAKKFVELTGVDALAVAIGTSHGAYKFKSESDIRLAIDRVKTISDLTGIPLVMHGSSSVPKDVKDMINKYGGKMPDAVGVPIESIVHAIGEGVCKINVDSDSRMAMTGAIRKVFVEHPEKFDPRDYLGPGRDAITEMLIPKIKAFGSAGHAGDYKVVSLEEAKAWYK
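Giardia FBPA (40 nM reagent) was preincubated 10 min at RT with compound (up to 57.5 uM final), then substrate plus GAPDH/TPI/NAD/arsenate coupling system with diaphorase/resazurin was added; resorufin fluorescence (525/598 nm) was read after 20 min.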
RE007 growth inh: qHTS Assay for Inhibitors of the HIV-1 protein Vpr. S. pombe RE007 Vpr strain, BacTiter-Glo ATP luminescence, 24 h. Potency, µM (top dose mostly 92.2 µM), actives largely listed as inhibitors. AID 651644, 2012. 360,000 compounds, 0.21% hits; active = well fitted falling curve with a large enough effect; inconclusive = small, poorly fitted or top-dose-only effect; inactive = no such curve, though single readings can be large or run the other way; also: nearly all actives have a fitted effect of over 50% in size
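Fission yeast RE007 carrying one integrated HIV-1 vpr copy, seeded at OD 0.01 in PMG+AL medium with 23 nL pinned compound. Grown 24 h at 30 degrees; viability read by BacTiter-Glo luminescence after 5 min.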
Giardia growth: qHTS Assay for Inhibitors of Fructose-1,6-bisphosphate Aldolase from Giardia Lamblia: Giardia lamblia growth inhibition; shares compounds with Giardia FBPA inh-1; Giardia lamblia trophozoite growth inhibition; Potency, µM (series often up to 57.5 µM), actives largely listed as inhibitors; 1,500 compounds, 5% hits; AID 2785, 2010;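 also: trophozoites exposed to compound for 48 h at 37 °C; nearly all actives have a fitted effect of over 70% in size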
Mammalian tox: qHTS Assay for Inhibitors of Fructose-1,6-bisphosphate Aldolase from Giardia Lamblia: Mammalian cellular toxicity; shares compounds with Giardia FBPA inh-1; mammalian cell viability counter-screen, qHTS; Potency, µM (top dose mostly 57.5 µM), hits mostly inhibitors; 1,500 compounds, 4% hits;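 also: Chinese hamster ovary cells used as mammalian cytotoxicity surrogate; viability measured as cellular ATP by luminescence; compound exposure lasted 48 h before reading; nearly all actives have a fitted effect of over 60% in size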
Giardia FBPA inh-2: qHTS Assay for Inhibitors of Fructose-1,6-bisphosphate Aldolase from Giardia Lamblia: Primary screen confirmation | 1,500 compounds, 5% hits | purified Giardia aldolase enzyme activity, qHTS | Potency, µM (top dose mostly 57.5 µM), actives largely listed as inhibitors | shares compounds with Giardia FBPA inh-1; also: nearly all actives have a fitted effect of over 45% in size
Rabbit FBPA inh: qHTS Assay for Inhibitors of Fructose-1,6-bisphosphate Aldolase from Giardia Lamblia: Rabbit FBPA Selectivity; shares compounds with Giardia FBPA inh-1; Rabbit muscle FBPA enzyme inhibition, selectivity counter-screen; Potency, µM (top dose mostly 57.5 µM), most hits filed as inhibitors; 1,500 compounds, 4% hits; AID 2794, 2010; also: nearly all actives have a fitted effect of over 60% in size
GAPDH counter: qHTS Assay for Inhibitors of Fructose-1,6-bisphosphate Aldolase from Giardia Lamblia: Coupling assay counterscreen confirmation. shares compounds with Giardia FBPA inh-1. GAPDH coupling enzyme counterscreen, biochemical, qHTS. Potency, µM (doses to about 57.5 µM), most hits filed as inhibitors. 1,500 compounds, 6% hits; also: nearly all actives have a fitted effect of over 55% in size
Large screens that a line does not name were inactive (follow-up assays come after a bar, where shown); [ ] = remark or other dose. Unless noted, calls follow the shape of the dose curve; as a rule, active = well fitted curve in the direction sought with a large enough effect; inconclusive = small, poorly fitted or top-dose-only effect, or another doubt; inactive = no such curve, though single readings can be large; an effect the other way counts as inactive or inconclusive.

Cn1cccc1C(=O)N1CCC2(CCN(C(=O)Nc3cccc(F)c3)CC2)CC1	none (no result: LmPK inh, RE007 growth inh)
COc1ccc(CNC(=O)CS(=O)(=O)Cc2nc(-c3cccc(OC)c3)oc2C)cc1	none
COc1cc(-c2nc(S(=O)(=O)c3ccc(Cl)cc3)c(N3CCOCC3)o2)cc(OC)c1OC	none
CCCCc1nnc(NC(=O)CSCc2cc(=O)n3cc(C)sc3n2)s1	Giardia FBPA inh-1 4µM | Giardia growth inactive | Mammalian tox inconclusive | Giardia FBPA inh-2 inconclusive | Rabbit FBPA inh inactive | GAPDH counter inactive
CCOc1cc(C=O)cc(N=Nc2cccc([N+](=O)[O-])c2)c1O	Giardia FBPA inh-1 13µM | Giardia growth inconclusive | Mammalian tox inactive | Giardia FBPA inh-2 inactive | Rabbit FBPA inh inactive | GAPDH counter inactive
O=C(N/N=C/c1ccncc1)c1nc2ccccc2c(=O)[nH]1	Giardia FBPA inh-1 11µM | Giardia growth inactive | Mammalian tox inactive | Giardia FBPA inh-2 inactive | Rabbit FBPA inh inactive | GAPDH counter inactive
Cc1nc(NC(=O)CN2CCCCC2)sc1C(=O)N(C)C	Giardia FBPA inh-1 3.2µM | Giardia growth inactive | Mammalian tox inactive | Giardia FBPA inh-2 inactive | Rabbit FBPA inh inactive | GAPDH counter inactive
CC(C)OC(=O)CC1C(=O)NCCN1C(=S)NC(=O)c1cccs1 (stereo unspecified)	Tb PYK inh inconclusive, Giardia FBPA inh-1 5.6µM | Giardia growth inactive | Mammalian tox inactive | Giardia FBPA inh-2 inactive | Rabbit FBPA inh inactive | GAPDH counter inactive
CCC(Sc1nc2ncccc2[nH]1)C(=O)NCCc1ccccc1 (stereo unspecified)	Giardia FBPA inh-1 2.2µM | Giardia growth inactive[10.4 µM] | Mammalian tox inactive | Giardia FBPA inh-2 inactive | Rabbit FBPA inh inactive | GAPDH counter inactive
COc1ccc(-c2cc(=O)[nH]c(=S)[nH]2)cc1	Giardia FBPA inh-1 16µM | Giardia growth inconclusive | Mammalian tox inactive | Giardia FBPA inh-2 inactive | Rabbit FBPA inh inactive | GAPDH counter inactive
CCOc1ccccc1NS(=O)(=O)c1c(C)noc1C	Giardia FBPA inh-1 13µM | Giardia growth inactive | Mammalian tox inactive | Giardia FBPA inh-2 inconclusive | Rabbit FBPA inh inconclusive | GAPDH counter 40µM
COC(=O)C1=C(O)/C(=C\c2cc(C)n(-c3ccc(F)cc3)c2C)N=C1C	Giardia FBPA inh-1 16µM | Giardia growth inactive[10.4 µM] | Mammalian tox inactive | Giardia FBPA inh-2 inactive | Rabbit FBPA inh inactive | GAPDH counter inactive
OC(CNc1ccccc1)Cn1ccc2ccccc21 (stereo unspecified)	Giardia FBPA inh-1 18µM | Giardia growth inconclusive | Mammalian tox inactive | Giardia FBPA inh-2 inactive | Rabbit FBPA inh inactive | GAPDH counter inactive
COC(=O)c1cc(Br)cn1S(=O)(=O)c1ccccc1	none
C=CCNC(=S)N1CCN(Cc2ccc3c(c2)OCO3)CC1	Giardia FBPA inh-1 7.1µM | Giardia growth inactive | Mammalian tox inactive | Giardia FBPA inh-2 inactive | Rabbit FBPA inh inactive | GAPDH counter inactive
CC1(C(=O)Nc2cccc3cccnc23)CCN1Cc1ccc(-c2ccccc2)o1 (stereo unspecified)	none (no result: LmPK inh, Giardia FBPA inh-1)
Cc1nc2ccccc2n1CCc1nc2c3ccccc3nc(SCC(=O)Nc3ccc(C(C)C)cc3)n2n1	none (no result: LmPK inh, Giardia FBPA inh-1, RE007 growth inh)
Nc1nc2c(ncn2C2CCCC2)c(=O)[nH]1	none (no result: LmPK inh, Giardia FBPA inh-1)
O=C(Nc1ncc(Cc2ccccc2Cl)s1)C1=NCCN1	none

Bioassay records deposited in PubChem by National Center for Advancing Translational Sciences (NCATS).
